An excerpt weighted towards active compounds, which were near 2.4% of everything screened.
Prx2 Sm inh – Schistosoma mansoni Prx2 inhibition | S. mansoni Prx2 activity coupled to TGR/GSH (TGR is thioredoxin glutathione reductase), NADPH fluorescence loss, qHTS | Potency, µM | 65,000 tested, 0.07% active
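Activity is read as the drop in NADPH fluorescence (365/450 nm), recorded every 30 sec for 8 min after H2O2 addition. Prx2 is coupled to TGR-driven NADPH oxidation through glutathione, in phosphate buffer pH 7.4.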
AmpC inh det – blocks E. coli AmpC beta-lactamase in presence of detergent | AID 584 | purified AmpC, nitrocefin hydrolysis with detergent | 71,000 tested, 0.09% active | P00811 | Potency, µM (top dose mostly 28.7 µM), inactives show top-dose activity change, negative = inhibition; active = well fitted curve in the direction sought with a large enough effect; inconclusive = small, poorly fitted or top-dose-only effect; also: % is scaled to controls: 0 for no effect and ±100 for the full control effect
Target sequence (P00811 whole entry, looked up): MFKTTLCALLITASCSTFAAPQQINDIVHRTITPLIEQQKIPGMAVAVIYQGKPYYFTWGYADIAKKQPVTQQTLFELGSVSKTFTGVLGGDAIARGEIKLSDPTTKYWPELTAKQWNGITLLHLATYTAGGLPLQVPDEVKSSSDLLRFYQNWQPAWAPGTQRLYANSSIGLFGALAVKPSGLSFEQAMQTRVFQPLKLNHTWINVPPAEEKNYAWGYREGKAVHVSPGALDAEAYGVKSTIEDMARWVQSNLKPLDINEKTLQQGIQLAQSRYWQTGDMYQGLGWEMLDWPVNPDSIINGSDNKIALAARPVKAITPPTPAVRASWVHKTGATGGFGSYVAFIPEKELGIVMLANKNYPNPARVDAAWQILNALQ
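E. coli AmpC (5.3 nM) in 20 mM phosphate pH 7.0 with 0.01% Triton X-100, preincubated 15 min RT with compound; nitrocefin (2 uL of 800 uM stock) hydrolysis followed by 480 nm absorbance every 20 s over 4 min.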
LT uptake inh – inhibitors of anthrax lethal toxin internalization; 70,000 tested, 0.67% active; Potency, µM (titrated, usually from 40 µM), for the others: at the highest dose activity change, negative = inhibition, most hits filed as inhibitors; Cells, anthrax lethal toxin internalization, FRET ratio (460/530); AID 912; also: % is scaled to controls: 0 for no effect and ±100 for the full control effect; nearly all actives have a fitted effect of over 50% in size
AmpC nodet inh – inhibitors of E. coli AmpC beta-lactamase without detergent; Potency, µM (series often up to 28.7 µM), for the others: at the top dose activity change, negative = inhibition; AID 585; AmpC nitrocefin hydrolysis, absorbance 480 nm, no detergent; 71,000 tested, 1.8% active; also: % of control where 0% means no effect
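AmpC in 20 mM phosphate buffer pH 7.0 was preincubated 15 min at room temperature with compounds. Nitrocefin (800 uM stock) was then added and hydrolysis followed at 480 nm every 20 s for 4 min.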
* marks the source's active call; other numbers are inactive results; ? = inconclusive; nt = not tested or not shown; ! = a repeat was not active; [ ] = remark or other dose. Unless noted, calls follow the shape of the full dose curve. Potency is read from the fitted curve at half-maximal effect.

SMILES	Prx2 Sm inh	AmpC inh det	LT uptake inh	AmpC nodet inh
CC(C)NC(=O)c1cc2c(-c3ccc(Cl)cc3)nn(C)c2s1	>57	11%	-4%	0.79µM*[single pt active]
COc1ccc(-c2nc(CS(=O)CC(=O)NCC3CCCO3)c(C)o2)cc1 (stereo unspecified)	>57	12%	9%	4µM*[single pt active]
O=c1[nH]c2cc3c(cc2cc1C(c1nnnn1C1CCCC1)N1CCCc2ccccc21)OCCO3 (stereo unspecified)	>57	-3%	7.9µM*	-3%
O=C(Nc1c2c(nn1-c1ccc(F)cc1)CSC2)c1ccc(S(=O)(=O)N2CCOCC2)cc1	>57	-1%	-6%	24%
COc1ccccc1S(=O)(=O)Cc1ccc(C(=O)NCCN2CCCCCC2)o1	>57	10%	-17%	4µM*[single pt active]
O=C1CC(O)(C(F)(F)F)Oc2c1ccc1ccccc21 (stereo unspecified)	nt	0%	10µM*	-21%
O=[N+]([O-])c1ccc(S(=O)(=O)Cc2ccccc2)c2nonc12	nt	-4%[5.75 µM]	19%[8 µM]	-14%[5.75 µM]
N#CS.N=C=S.N=C=S.[Cu].[NH2-].[NH2-].[NH2-].[NH2-].c1ccc2ncccc2c1	>57	-2%[5.75 µM]	-16%[8 µM]	0%[5.75 µM]
CCCC[C@@H]1C[C@H]1[C@@H](NP(=O)(c1ccccc1)c1ccccc1)c1ccccc1OC	nt	15%	13µM*	8%
CCOC(=O)Nc1nc(-c2ccccc2)c(C)s1	>57	-2%[5.75 µM]	-6%[8 µM]	4%[5.75 µM]
O=c1c(-c2ccccc2)coc2c(CN3CCCC3)c(O)ccc12	>57	-4%	14%	-8%
Cc1nc2ccccc2c2oc(C(=O)NCCN3CCCCC3C)cc12 (stereo unspecified)	>57	1%	7.9µM*	4%
Oc1cc(Cl)c(Cl)c(Cl)c1	nt	10%	13µM*	-17%
CC(=O)c1cccc(NC(=O)c2cnn3ccccc23)c1	>57	10%	13%	4µM*[single pt active]
COc1cccc(-n2c(Cc3cc(=O)[nH]c(=O)[nH]3)nnc2SC(C)C)c1	>57	13%	5%	4µM*[single pt active]
CC1(C)N=C(N)N=C(N)N1c1cccc(C(=O)Nc2ccc(S(=O)(=O)F)cc2)c1	>57	-1%[5.75 µM]	?	3%[5.75 µM]
CCOC(=O)CCc1c(C)n(CC)c2ncnn2c1=O	>57	12%	-3%	4µM*[single pt active]
CC1=C(C(=O)OC(C)C)C(c2ccncc2)n2ncnc2N1 (stereo unspecified)	>57	-3%	?	-1%
CCCCN(CC)CCNC(=O)c1cc2c(C)nc3ccccc3c2o1	>57	2%	13µM*	12%
CC(=O)O[C@@H]1CC[C@]2(C)C(=C[C@@H]([C@@H]3C=C4C[C@@H](OC(C)=O)CC[C@]4(C)C4=C3[C@H]3C[C@@H]5O[C@@]6(CC[C@H](C)CO6)[C@@H](C)[C@@H]5[C@@]3(C)CC4)C3=C2CC[C@@]2(C)[C@H]4[C@@H](C)[C@]5(CC[C@H](C)CO5)O[C@@H]4C[C@H]32)C1	>57	-5%[5.75 µM]	16%[8 µM]	50%[5.75 µM]
Cc1ccccc1C	nt	6%	-1%	-11%
NCCC[C@@](N)(C(=O)O)C(F)F	>57	-3%	-3%	4%
Cc1ccc(-c2nnc3n2N=C(c2ccccc2)CS3)cc1	>57	13%	-18%	8%
Fc1ccc(C2CC(c3ccccc3)Nc3ncnn32)cc1 (stereo unspecified)	>57	14%	-11%	4µM*[single pt active]
CN(C)CCNc1ccccn1	>57	-4%[5.75 µM]	?	2%[5.75 µM]
SMILES	Prx2 Sm inh	AmpC inh det	LT uptake inh	AmpC nodet inh
OCCN1CCN(c2ncnc3c2sc2nc(N4CCOCC4)c4c(c23)CCC4)CC1	>57	-1%	10µM*	43%
COC(=O)c1ccc2c(c1)N(Cc1cc(C)ccc1C)C(=O)c1ccccc1S2=O (stereo unspecified)	>57	13%	-5%	4µM*[single pt active]
CC(CN1CCCCC1)OC(=O)c1ccc2c(c1)OCO2 (stereo unspecified)	>57	-1%	-3%	-10%
CC(C)N[C@@H](C)Cc1ccc(I)cc1	>57	-2%	-4%	1%
Cc1ccc(-n2nnc3ccccc3c2=O)cc1C	nt	-3%	13µM*	18%
O=C(Nc1cnn(Cc2ccc(F)cc2)c1)c1cc(-c2cccs2)on1	>57	-3%	0%	13µM*[single pt active]
CCC(=O)Nc1c2c(nn1-c1cccc(Cl)c1)CSC2	>57	13%	6%	4µM*[single pt active]

Source: PubChem BioAssay
